Assay results as given in PubChem BioAssay.
The source made the active and inactive calls.

Experiment: resazurin metabolic signal in HepG2 cells – cell-based, resazurin fluorescence, 24 h, PK04 Diversity Set, profiling panel (AID 1172); also: test concentration not given here
Settings: HepG2 viability, higher = more signal

SMILES | z-score
C=CCC(OC(C)=O)[C@@H]1[C@@H](N(Cc2ccc(-c3cccc(C(F)(F)F)c3)o2)C(=O)c2ccc(C)cc2)c2cc(OCCCO)ccc2N1C(=O)Cc1ccc(OC)cc1 (some centres undefined) | 0.91
CN(C)CCCCNC(=O)[C@H]1C[C@H]2C(=O)N[C@@H](CCCC[N+](C)(C)C)C(=O)N2[C@H]1c1ccc(O)cc1 | 0.351
CCOC(=O)C1=C[C@@H](c2ccccc2)N(S(=O)(=O)c2ccc(C)cc2)[C@H]1c1ccccc1 | -0.443
C=CC[C@H](OC(=O)Nc1ccc(SC)cc1)c1ccc(OCCO)cc1 | 0.826
O=C(O)[C@H]1C[C@H]2C(=O)N[C@@H](Cc3ccccc3)C(=O)N2[C@H]1c1cccc(OCCO)c1 | 1.02
CN(C)C(=O)[C@]1(CCS(=O)(=O)c2ccccc2)N=C(c2ccc(OCCCO)cc2)O[C@@H]1c1ccccc1 | 1.4
CCOC(=O)C1=C[C@@H](C(C)(C)C)N(S(=O)(=O)c2ccc(C)cc2)[C@H]1c1ccc(C)cc1 | -0.473

Experiment: budding yeast growth changes without added modifier – OD600, strain BY4716, 24 h, basal condition, primary screen (AID 1173)
Settings: S. cerevisiae BY4716 growth, OD600, 24 h; higher = more signal, called active from +8 up or from −8 down

SMILES | z-score
[N-]=[N+]=Nc1ccccc1C[C@]1(C(=O)NCc2ccccc2)COC(c2ccc(OCCCO)cc2)=N1 | 0.858 (inactive)
C=CCNC(=O)[C@H]1[C@@H]2C(=O)O[C@@H](c3ccccc3)[C@@H](c3ccccc3)N2[C@@H](c2ccc(OCCO)cc2)[C@]12C(=O)Nc1ccc(C#CCNC(N)=O)cc12 | 2.3 (inactive)
CCOC(=O)C[C@H]1[C@H](OC(=O)c2ccccc2-c2ccccc2)[C@@H](NC(=O)c2ccc3ccccc3n2)c2cc(OCCCO)ccc2N1C(=O)c1ccccc1 | 1.16 (inactive)
C[C@@H]1ON(c2ccc(I)cc2)[C@H](c2ccc(OC(=O)OC(C)(C)C)cc2)[C@H]1C(=O)N1C(=O)OC[C@H]1Cc1ccccc1 | -1.24 (inactive)
CN1C(=O)[C@@H]2[C@@H](CC(COc3ccccc3)=C([C@H](O)CCc3ccccc3)[C@@H]2CO)C1=O | -3.31 (inactive)
NC(=O)N1C(=O)C2C(C1=O)C1C=C(CCCO)C2C(C2CC2)N1Cc1cccc(OC(F)(F)F)c1 (centres undefined) | -1.33 (inactive)
O=C(N1CCOCC1)[C@@]1(CCS(=O)(=O)c2ccccc2)N=C(c2ccc(OCCCO)cc2)O[C@H]1c1ccccc1 | 1.24 (inactive)
C=C(COC)C(=O)CC[C@H](OC(C)=O)c1ccc(OCCO)cc1 | -0.408 (inactive)
COc1ccc(C(O)C2C=CC3C(=O)N(c4ccccc4)C(=O)C3N2Nc2ccccc2)cc1 (centres undefined) | -2.39 (inactive)
O=C1C2C=CC(C(O)C=Cc3ccc([N+](=O)[O-])cc3)N(Nc3ccccc3)C2C(=O)N1c1ccccc1 (centres undefined) | -2.88 (inactive)
CCN(CC)c1ccc(N2CC=CC34O[C@@H]5C=CCCOC(=O)C5[C@H]3C(=O)N(CCO)[C@@H]4C2=O)cc1 (some centres undefined) | -0.371 (inactive)
CN1C=C(C(=O)OCCS(C)(=O)=O)C(C(=O)OCCS(C)(=O)=O)=CC(c2ccc(CO)cc2)=CC1c1cccs1 (centres undefined) | -3.66 (inactive)
C=C(C)C1CCC(C(O)C2C=CC3C(=O)N(C)C(=O)C3N2Nc2cc(OC)c(OC)c(OC)c2)CC1 (centres undefined) | 0.552 (inactive)
O=C1NC(=O)C2C1C=CC(C(O)c1ccccn1)N2Nc1ccc(Cl)cc1Cl (centres undefined) | -4.1 (inactive)
CCCCC=C[C@@H](NC(=O)c1ccccc1)c1ccccc1 | 0.483 (inactive)
C=C(C(=O)CC[C@H](OC(=O)c1ccccc1-c1ccccc1C(=O)O)c1ccccc1OCCO)C(C)C | -1.04 (inactive)
COCCOC(=O)N1C(=O)[C@@]2(c3cc(C#CCC(C(=O)OC)C(=O)OC)ccc31)[C@H](c1ccc(O)cc1)N1[C@H](c3ccccc3)[C@H](c3ccccc3)OC(=O)[C@H]1[C@@H]2C(=O)NC[C@H](O)c1ccccc1 | -0.149 (inactive)
[N-]=[N+]=NCc1ccccc1[C@@H]1OC(c2ccc(OCCCO)cc2)=N[C@]1(Cc1ccccc1N=[N+]=[N-])C(=O)NCCN1CCOCC1 | -2.33 (inactive)
CN1C(=O)C2C=CC(C(O)c3ccc(I)cc3)N(Nc3ccccc3)C2C1=O (centres undefined) | -0.245 (inactive)
[N-]=[N+]=NCc1ccccc1[C@@H]1OC(c2ccc(OCCCO)cc2)=N[C@]1(Cc1ccccc1)C(=O)NCCN1CCOCC1 | -0.559 (inactive)
CC1(C)C(=O)C(c2ccccc2)=C2CN3C(=O)N(CCc4ccccc4)C(=O)C3(Cc3ccc(C(F)(F)F)cc3)C=C21 (centres undefined) | 1.72 (inactive)
O=C1N(CCS(=O)(=O)c2ccccc2)Cc2ccccc2[C@@H]2OC(c3ccc(OCCCO)cc3)=N[C@]12CCS(=O)(=O)c1ccccc1 | 1.6 (inactive)
